Source: PubChem BioAssay (Johns Hopkins Ion Channel Center)
KCNQ2 inh – KCNQ2 (rat) channel inhibition. O88943. CHO-K1 KCNQ2, FluxOR thallium flux, 20 min; stronger effect = lower value. B-score at 10 µM. actives 1.1% (n = 310,000). AID 2156;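 active = fluorescence ratio B-score at most minus 3 library SDs, with starting brightness B-score within 2 library SDs, cut at about -5.5 in these data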
Target sequence (O88943 whole entry, looked up): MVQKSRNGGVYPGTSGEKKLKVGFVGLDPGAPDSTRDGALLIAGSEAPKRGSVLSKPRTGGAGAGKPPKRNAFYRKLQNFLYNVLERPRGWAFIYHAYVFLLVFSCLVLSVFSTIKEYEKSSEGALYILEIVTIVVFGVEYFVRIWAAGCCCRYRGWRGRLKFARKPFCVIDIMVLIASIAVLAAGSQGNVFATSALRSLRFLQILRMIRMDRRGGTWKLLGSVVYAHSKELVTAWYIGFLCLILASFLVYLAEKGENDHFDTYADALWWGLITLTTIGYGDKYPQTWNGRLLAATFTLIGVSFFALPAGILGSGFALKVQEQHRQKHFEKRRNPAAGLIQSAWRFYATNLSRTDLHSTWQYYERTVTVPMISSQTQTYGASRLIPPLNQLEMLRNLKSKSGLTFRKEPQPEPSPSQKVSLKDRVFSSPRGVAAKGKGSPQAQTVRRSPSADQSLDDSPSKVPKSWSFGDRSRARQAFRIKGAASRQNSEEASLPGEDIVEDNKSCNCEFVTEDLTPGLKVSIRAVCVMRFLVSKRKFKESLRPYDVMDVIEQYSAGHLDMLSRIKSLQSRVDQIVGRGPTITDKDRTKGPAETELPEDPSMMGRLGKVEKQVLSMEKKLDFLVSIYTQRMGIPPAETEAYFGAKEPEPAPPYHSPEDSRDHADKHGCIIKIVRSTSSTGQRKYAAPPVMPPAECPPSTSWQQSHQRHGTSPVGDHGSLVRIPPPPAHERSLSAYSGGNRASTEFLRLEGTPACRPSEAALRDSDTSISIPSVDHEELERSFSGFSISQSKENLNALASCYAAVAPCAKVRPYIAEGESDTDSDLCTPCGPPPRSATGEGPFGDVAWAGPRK
KCNQ2 enhance – potentiators of rat KCNQ2 potassium channel | CHO-K1 KCNQ2, FluxOR thallium flux fluorescence; stronger effect = higher value | B-score at 10 µM | actives 0.54% (n = 310,000) | AID 2239;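 active = fluorescence ratio B-score at least 3 SD of library B-scores, with initial fluorescence B-score within 3 of them, cut at about 5.3 in these data; same plate scores as AID 2156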;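 note: B-score of peak minus minimum over baseline fluorescence ratio after K+ and Tl+ stimulus; positive B-score means potentiation of KCNQ2 with more thallium influx and brighter signal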
A number is an active result; . = inactive; / = not tested or not shown. Shown are actives, neighbours in structure and some others; about 1.6% of the full set was active somewhere.

SMILES	KCNQ2 inh	KCNQ2 enhance
CCc1ccc(-c2nc(CN3CCC(C(=O)NCCN(CC)c4ccccc4)CC3)c(C)o2)cc1	-6.5	.
CCC1(C)Cc2ccccc2-c2nc(NN)[nH]c(=O)c21 (centres undefined)	.	/
O=C(C1=C[C@H](C2CCCCC2)C[C@H](OCc2ccc(CO)cc2)O1)N1CCOCC1	.	/
Cc1cccc(Nc2nc(N)nc(CN3CCN(C)CC3)n2)c1	.	.
CC1CCC(C(C)C)C(OC(=O)COC(=O)c2ccc(=O)[nH]c2)C1 (centres undefined)	.	.
CC(C)c1ccc(Oc2cccc(C(=O)/C(C#N)=C/N(C)C)c2)cc1	-6.2	.
O=C(O)c1ccccc1NCc1ccsc1	.	.
Cn1cc(S(=O)(=O)Nc2ccc(Oc3ccccc3)cc2)c(=O)n(C)c1=O	.	/
COc1cccc(NC(=O)c2cc3cccc(OC)c3o/c2=N\O)c1	-7.1	.
CCOC(=O)Nc1sc(=S)n(C)c1C	.	.
Cc1nc[nH]c(=O)c1Br	.	.
CC(C)(C)C(=O)Nc1ccc(N2CCN(S(C)(=O)=O)CC2)cc1	.	/
CCCN1CCN(C(=O)Cn2c(=O)oc3cc(S(=O)(=O)NCc4ccccc4)ccc32)CC1	.	.
CCNC(=O)NC(=O)C(C)OC(=O)CCCc1nc2ccccc2s1 (centres undefined)	.	.
COc1ccccc1NC(=O)c1ccc(COc2ccccc2OC)cc1	.	/
O=C(CSc1nnc(-c2ccc3c(c2)OCO3)o1)Nc1ncc(C(F)(F)F)cc1Cl	.	.
Cc1ccc2nc(C)c3c(c2c1)OC(C(C)(Cl)Br)C3 (centres undefined)	-5.7	.
COc1ccccc1-n1cnnc1SCC(=O)NC1CCS(=O)(=O)C1 (centres undefined)	.	.
O=C1CC2(CCN(C(=O)c3ccc(Br)cc3)CC2)Oc2ccccc21	.	/
COc1ccc(OCC(=O)N2CCN(c3nnc(-c4ccc(C)cc4)c4ccccc34)CC2)cc1	.	/
O=C(Nc1ccc2c(c1)OCCO2)c1ccc(Cl)cc1	.	.
CNC(=O)Nc1cccc(C(F)(F)F)c1	.	/
Cc1ccc(C)c(NS(=O)(=O)c2cc(C(=O)Nc3ccccc3-c3ccccc3)ccc2C)c1	-6.21	.
COc1cccc(CNC(=O)CCC2CCCN(C(=O)c3cc4ccccc4o3)C2)c1 (centres undefined)	-6.42	.
CCN1C(=O)N[C@@H](c2cccc(F)c2)C(C(=O)OC)=C1C	.	.
SMILES	KCNQ2 inh	KCNQ2 enhance
CCn1cc(Br)c(C(=O)Nc2ccccc2C(=O)OC)n1	.	/
Cc1cc(Cl)c(OCCCNC2CCCC2)c(Br)c1	.	.
O=c1[nH]cnc2scc(-c3ccsc3)c12	.	.
O=C(NNC(=O)c1cc(-c2ccccc2)nc2ccccc12)Nc1cccc(Cl)c1	-6.34	.
CS(=O)(=O)N(CC(=O)N1CCc2ccccc2C1)Cc1ccc(Cl)cc1	-6	.
O=C(CCc1ccccc1)NC(=S)Nc1cc(C(F)(F)F)ccc1N1CCOCC1	-6.25	.
Cc1ccc(C)c(NC(=S)/C(=C(\[O-])c2ccc(Cl)s2)[n+]2ccccc2)c1	.	.
CCCCCC(=O)O[C@]1(C(C)=O)CC[C@H]2[C@@H]3CCC4=CC(=O)CC[C@]4(C)[C@H]3CC[C@@]21C	-7.16	.
Cc1ccc(C)n1-c1ccc(C(=O)NN)s1	-5.7	.
NC(=O)c1cnn2c(-c3cccc(C(F)(F)F)c3)ccnc12	.	.
C=CCN(c1ccccc1)S(=O)(=O)c1cccc(C(=O)Nc2nnc(SCC)s2)c1	.	.
COc1ccc(N2CCN(C(=O)CSc3ncnc4scc(-c5ccc(C)cc5)c34)CC2)cc1	-5.6	.
Nc1ccc(C(=O)OC2CCOC2=O)cc1[N+](=O)[O-] (centres undefined)	.	.
O=C1c2cccc3cccc(c23)C(=O)N1CCN1CCN(CC(O)COCc2ccc(Cl)cc2)CC1 (centres undefined)	-5.73	.
C=CCn1c(SCC(=O)Nc2ccccc2)nc2scc(-c3cccs3)c2c1=O	.	/
COc1ccc(CCNS(=O)(=O)CC23CCC(CC2=O)C3(C)C)cc1OC (centres undefined)	.	/
COc1ccc(C(=O)NC(Nc2ccc(C)cc2)C(Cl)(Cl)Cl)cc1 (centres undefined)	.	/
N#Cc1c(N)sc(=S)c2c1CCCC2	.	.
Cc1cccc(C(=O)O/N=C/c2c(N3CCOCC3)n(C)c3ccccc23)c1	.	.
CCC1(C)Cc2ccccc2-c2nc(-c3ccccc3)oc(=O)c21 (centres undefined)	-5.54	.
O=S1(=O)C=CC(Nc2ccccc2)C1 (centres undefined)	.	.
CCn1c(CNS(=O)(=O)c2ccc(Br)cc2)nnc1SC	.	/
Cc1cc(C)c(C(=O)COC(=O)[C@H](C)Nc2ccc(C(F)(F)F)cc2[N+](=O)[O-])c(C)c1	-6.24	.
